A number with no mark means an inactive call. Inconclusive results are not listed. Entries that show only a call come without a potency. Calls of active or inactive are those of the source. Unless noted, calls follow the shape of the dose curve; as a rule, active = well fitted curve in the direction sought with a large enough effect in the repeat runs; inconclusive = weak or mixed curves; inactive = no such curve, though single readings can be large; an effect the other way counts as inactive or inconclusive.
Key:
[1] = molecular target: Luciferin 4-monooxygenase (Photinus pyralis) (UniProt P08659); experiment: qHTS assay to identify small molecule inhibitors of firefly luciferase (AID 1224835); also: nearly all actives have a fitted effect of over 25% in size
Summary of the method: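 Inhibition of purified Photinus luciferase is measured by luminescence. Substrate levels (D-luciferin, ATP) sit at their KM values. Each compound is tested in a concentration series.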

[2] = qHTS assay to identify small molecule agonists of the constitutive androstane receptor (CAR) signaling pathway - cell viability counter screen (AID 1224836); also: nearly all actives have a fitted effect of over 45% in size
Summary of the method: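 HepG2-CYP2B6-hCAR, 2500 cells/well, 4 h pre-incubation; cpd 15 conc + PK11195 0.75 uM final; 23 h, 37 C/5% CO2; CellTiter-Fluor, fluorescence.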

[3] = qHTS assay to identify small molecule antagonists of the constitutive androstane receptor (CAR) signaling pathway - cell viability counter screen (AID 1224837); also: nearly all actives have a fitted effect of over 45% in size
Summary of the method: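 Using CellTiter-Fluor, viability is scored in HepG2 cells stably carrying hCAR and a 2.2kb CYP2B6 reporter after 23 hr compound exposure across 15 concentrations, with CITCO present at 50 nM.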

[4] = qHTS assay to identify small molecule antagonists of the estrogen related receptor signaling pathway with the pleiotropic PPARgamma coactivator (PGC) from Tox21 10K library - cell viability counter screen (AID 1224840; active = well fitted cell-killing curve with a large enough effect in the repeat runs, not every such curve was filed as active; also: nearly all actives have a fitted effect of over 40% in size)
Summary of the method: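 Here the PGC/ERR cells serve as a cytotoxicity control: they are exposed to compounds for 17.5 hours at 37 C, and live-cell signal is quantified using CellTiter-Fluor fluorescence.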

[5] = qHTS assay to identify small molecule antagonists of the estrogen related receptor signaling pathway with the pleiotropic PPARgamma coactivator (PGC) from Tox21 10K library (AID 1224841; call rule not given here; also: actives are mostly falling curves and most rising ones were filed inactive; nearly all actives have a fitted effect of over 50% in size)
Summary of the method: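 Each well held 2,000 PGC/ERR cells, pre-incubated six hours (37 C, 5% CO2). Test substances in DMSO were added by pin tool and left for 18 h at 37 C before luciferase detection by One-Glo.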

[6] = molecular target: Thyrotropin receptor (Homo sapiens) (UniProt P16473); experiment: qHTS assay to identify small molecule agonists of the thyroid stimulating hormone receptor (TSHR) signaling pathway (AID 1224843; calls by dose curve; also: nearly all actives have a fitted effect of over 45% in size)
Summary of the method: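 HEK293 cells stably bearing the thyrotropin receptor were plated at 800 cells/well and challenged with compound (30 min, RT). Accumulated cAMP was quantified via cAMP-d2 competing for cryptate-tagged antibody.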

[7] = qHTS assay to identify small molecule agonists of the hypoxia (HIF-1) signaling pathway - cell viability counter screen (AID 1224844; calls by dose curve; also: nearly all actives have a fitted effect of over 50% in size)
Summary of the method: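 Multiplexed with the HRE beta-lactamase assay, this viability read used CellTiter-Glo luminescence (30 min, RT) on HRE-bla ME-180 cells treated 17 hrs with compounds in 0.5% dialyzed FBS medium.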

[8] = qHTS assay to identify small molecule agonists of H2AX (AID 1224845; active = well fitted activation curve with a large enough effect in the signal ratio in the repeat runs, not every such curve was filed as active; the % refers to the signal ratio)
Summary of the method: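 Phospho-H2AX Ser139 measured by HTRF (ex 320 nm; em 665 and 620 nm) after 24 hr antibody incubation. Compounds, 15 concentrations, 0.76% DMSO, were applied to CHO-K1 cells for 3hr at 37C before lysis.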

[9] = qHTS assay to identify small molecule agonists of the hypoxia (HIF-1) signaling pathway (AID 1224846; active = well fitted activation curve with a large enough effect in the signal ratio in the repeat runs, not every such curve was filed as active; the % refers to the signal ratio)
Summary of the method: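 Hypoxia-pathway activation was scored as increased beta-lactamase from an HRE-controlled reporter in ME-180 cells; plated at 2,000 cells per well with 0.5% dialyzed FBS, they were exposed 17 hrs to compounds and then given CCF4-AM.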

[10] = qHTS assay to identify small molecule agonists of H2AX - cell viability counter screen (AID 1224847; calls by dose curve;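 also: wild-type CHO-K1 cells; top concentration of the series differs between compounds; nearly all actives have a fitted effect of over 30% in size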)
Summary of the method: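 Cells plated first: CHO-K1, 1000 per well in 10% FBS medium, incubated overnight at 37C. Then 15-point compound titration added (final DMSO 0.76%) for 3 hr. Finally CellTiter-Glo added and luminescence read.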

[11] = qHTS assay to identify small molecule antagonists of the estrogen related receptor (ERR) signaling pathway from Tox21 library (AID 1224848); also: nearly all actives have a fitted effect of over 50% in size; also: potency is read from the fitted curve at half-maximal effect
Summary of the method: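 Reading was by luminescence 30 min after ONE-Glo addition. Before that, ERR cells at 2,000 per well had rested 6 h at 37 C/5% CO2 and then received pin-tooled compounds in DMSO for 18 h at 37 C.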

[12] = qHTS assay to identify small molecule agonists of the estrogen related receptor (ERR) signaling pathway from Tox21 library (AID 1224849; calls by dose curve; also: nearly all actives have a fitted effect of over 15% in size); details: ERR reporter cell line, ONE-Glo luciferase, 18 h; at 42.5 µM (top of the series)
Summary of the method: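 Six hours post-seeding at 37 C/5% CO2, ERR cells receive DMSO-solubilised compounds; after 18 h at 37 C, ONE-Glo reagent is applied and luminescence recorded.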

[13] = qHTS RealTime-Glo MT Cell Viability Assay in HepG2 cells - 24 hour (AID 1224867); also: nearly all actives have a fitted effect of over 50% in size
Summary of the method: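 Cell number in HepG2 cultures estimated from NanoLuc luminescence generated by metabolic reduction of a prosubstrate by living cells. The homogeneous, nonlytic format allowed repeated reads at 0, 8, 16, 24, 32 and 40 h of compound exposure.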

[14] = qHTS RealTime-Glo MT Cell Viability Assay in HEK293 cells - 32 hour (AID 1224868)
Summary of the method: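 Homogeneous bioluminescent viability format in HEK293 cells (600 cells/well). Following 5 h at 37 C/5% CO2, 23 nL compound was pintooled; the signal was measured repeatedly during 40 h incubation.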

[15] = A CellTox Green Cytotoxicity Assay to monitor cytotoxicity in HEK293 cells - 0 hour (AID 1224869); also: nearly all actives have a fitted effect of over 50% in size
Summary of the method: (§1)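 Seeding of HEK293 cells together with cytotoxicity dye preceded a 5 h incubation at 37 C/5% CO2. Test compounds in DMSO were then added and fluorescence monitored across 40 h.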

[16] = qHTS RealTime-Glo MT Cell Viability Assay in HepG2 cells - 40 hour (AID 1224870); also: nearly all actives have a fitted effect of over 50% in size
Summary of the method: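 Real-time viability: cells seeded at 600 per well together with NanoLuc and cell-permeant prosubstrate, compounds added after 5 h incubation. Luminescence tracked at 0, 8, 16, 24, 32 and 40 h of exposure.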

[17] = A CellTox Green Cytotoxicity Assay to monitor cytotoxicity in HEK293 cells - 40 hour (AID 1224871); also: nearly all actives have a fitted effect of over 45% in size
Summary of the method: as §1

[18] = molecular target: Nuclear receptor subfamily 1 group I member 3 (Homo sapiens) (UniProt Q14994); experiment: qHTS assay to identify small molecule agonists of the constitutive androstane receptor (CAR) signaling pathway (AID 1224839);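 also: HepG2 cells stably carrying human CAR and a CYP2B6 luciferase reporter; nearly all actives have a fitted effect of over 15% in size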
Summary of the method: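 HepG2-CYP2B6-hCAR cells, 2500/well, 4 h pre-incubation; compounds 15 conc.; PK11195 0.75 uM final; 24 h, 37 C/5% CO2; ONE-Glo luciferase read.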

[19] = qHTS assay to identify small molecule agonists of the estrogen related receptor signaling pathway with the pleiotropic PPARgamma coactivator (PGC) from Tox21 10K library (AID 1224842); also: nearly all actives have a fitted effect of over 15% in size
Summary of the method: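 Luminescence from One-Glo (30 min, room temperature) measured after PGC/ERR cells had 18 h at 37 C with pinned compound (23 nL in DMSO). Cells had been seeded at 2,000 per well and pre-incubated 6 h.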

Sequence of Luciferin 4-monooxygenase (Photinus pyralis) (P08659 whole entry, looked up): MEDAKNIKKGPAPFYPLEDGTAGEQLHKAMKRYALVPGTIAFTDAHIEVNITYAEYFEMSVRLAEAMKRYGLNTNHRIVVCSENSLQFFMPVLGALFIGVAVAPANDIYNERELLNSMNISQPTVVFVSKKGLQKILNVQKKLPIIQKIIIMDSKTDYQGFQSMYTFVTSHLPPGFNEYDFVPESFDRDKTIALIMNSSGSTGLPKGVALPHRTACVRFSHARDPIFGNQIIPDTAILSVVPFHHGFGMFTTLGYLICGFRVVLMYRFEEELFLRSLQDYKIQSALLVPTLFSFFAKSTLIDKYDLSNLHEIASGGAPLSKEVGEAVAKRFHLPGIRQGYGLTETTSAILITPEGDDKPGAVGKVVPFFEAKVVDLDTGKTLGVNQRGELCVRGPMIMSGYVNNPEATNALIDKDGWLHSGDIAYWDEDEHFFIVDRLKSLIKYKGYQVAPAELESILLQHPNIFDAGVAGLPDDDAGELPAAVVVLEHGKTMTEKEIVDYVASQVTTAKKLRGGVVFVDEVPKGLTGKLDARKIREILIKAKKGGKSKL
Sequence of Thyrotropin receptor (Homo sapiens) (P16473 whole entry, looked up): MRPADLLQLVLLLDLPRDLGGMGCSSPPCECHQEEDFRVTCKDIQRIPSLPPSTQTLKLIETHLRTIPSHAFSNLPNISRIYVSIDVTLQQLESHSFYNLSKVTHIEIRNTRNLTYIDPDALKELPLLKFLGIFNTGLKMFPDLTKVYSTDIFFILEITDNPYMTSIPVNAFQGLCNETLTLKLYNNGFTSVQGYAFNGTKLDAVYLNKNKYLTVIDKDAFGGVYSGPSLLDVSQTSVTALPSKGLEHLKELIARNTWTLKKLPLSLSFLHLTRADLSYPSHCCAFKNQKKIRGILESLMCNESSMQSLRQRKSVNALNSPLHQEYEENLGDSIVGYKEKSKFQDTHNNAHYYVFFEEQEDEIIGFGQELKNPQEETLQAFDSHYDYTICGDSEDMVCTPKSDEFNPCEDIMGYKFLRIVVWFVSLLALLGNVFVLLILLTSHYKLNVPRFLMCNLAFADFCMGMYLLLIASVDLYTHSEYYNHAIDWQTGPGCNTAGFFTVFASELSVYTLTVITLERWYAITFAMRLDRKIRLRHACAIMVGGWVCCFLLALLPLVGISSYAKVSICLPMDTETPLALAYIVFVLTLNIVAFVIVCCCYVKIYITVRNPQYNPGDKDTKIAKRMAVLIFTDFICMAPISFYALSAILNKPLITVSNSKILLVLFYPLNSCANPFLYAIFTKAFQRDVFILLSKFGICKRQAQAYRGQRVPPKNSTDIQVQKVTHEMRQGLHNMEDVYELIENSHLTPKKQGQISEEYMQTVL
Sequence of Nuclear receptor subfamily 1 group I member 3 (Homo sapiens) (Q14994 whole entry, looked up): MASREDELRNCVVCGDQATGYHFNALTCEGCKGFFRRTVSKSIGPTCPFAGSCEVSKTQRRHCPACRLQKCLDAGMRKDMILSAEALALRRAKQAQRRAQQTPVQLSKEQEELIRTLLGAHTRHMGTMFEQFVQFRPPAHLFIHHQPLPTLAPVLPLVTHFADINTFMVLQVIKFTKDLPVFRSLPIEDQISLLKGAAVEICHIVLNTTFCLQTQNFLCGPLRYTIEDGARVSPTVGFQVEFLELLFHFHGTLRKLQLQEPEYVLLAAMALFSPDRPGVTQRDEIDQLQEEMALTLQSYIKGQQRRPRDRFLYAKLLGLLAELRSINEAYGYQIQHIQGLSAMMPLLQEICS

SMILES	Potency [1]	Potency [2]	Potency [3]	Potency [4]	Potency [5]	Potency [6]	Potency [7]	Potency [8]	Potency [9]	Potency [10]	Potency [11]	activity change, positive = activation [12] [%]	Potency [13]	Potency [14]	Potency [15]	Potency [16]	Potency [17]	Potency [18]	Potency [19]
CC(C)(c1cc(Br)c(OCC(Br)CBr)c(Br)c1)c1cc(Br)c(OCC(Br)CBr)c(Br)c1 (stereo not drawn)	inactive	inactive	inactive	inactive	inactive	inactive	inactive	inactive	inactive	inactive	inactive	2.35	inactive	inactive	inactive	inactive	inactive		
CCO[C@@H]1O[C@H](C(COCc2ccccc2)OCc2ccccc2)[C@H](OCc2ccccc2)[C@H]1O (stereo partly drawn)	inactive	inactive	inactive			inactive		inactive			29.8 µM (active)	-48	inactive		inactive	inactive		inactive	inactive
CC(=O)Oc1cc2c(s1)CCN(C(C(=O)C1CC1)c1ccccc1F)C2 (stereo not drawn)	inactive	inactive	inactive	inactive	inactive	inactive	inactive		inactive		inactive	-6.5	inactive		inactive	inactive			inactive
O=S(=O)(O)c1ccc(Nc2nc(Nc3ccc(/C=C/c4ccc(Nc5nc(Nc6ccc(S(=O)(=O)O)cc6)nc(N(CCO)CCO)n5)cc4S(=O)(=O)O)c(S(=O)(=O)O)c3)nc(N(CCO)CCO)n2)cc1	inactive	inactive	inactive	inactive	inactive	inactive	inactive			inactive	inactive	7.49	inactive	inactive	inactive	inactive	inactive		

Reference: PubChem BioAssay (Tox21)
